tested on: RARg:RXRa (NR concentration 270 nM, RXRa partner concentration 90 nM); test: PBM binding z-score (relative to random genomic background probes); higher = stronger binding; sequences stand for … in GC…GCGATTGACAGCGTAGAATGAAGG
Summary of the method: (§1)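 Binding z-scores take random background probes as their reference. They come from custom Agilent 4×180K protein-binding microarrays incubated 1 h with ligand-free nuclear receptor dimers, with antibodies against each partner (one per run) detecting binding. Scanned fluorescence was regression-normalized.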

First: TTACCAAGGTGAGCTGAGGTCGTTGGTCCAACTC
Second: CCTACTGGGCCATTCAGAGTTCATTGATCATATG
The PBM binding z-score of the first is lower: 1.2 for the first, 2.54 for the second.

Compared with TCTTGTAGATCAACAGGAGGTTAAGAAAGATCGA, AGAATGAGGTTATACGTAGAGCAGGGAAGAAAGT is higher in PBM binding z-score: 0.934 for the first, 1.69 for the second.

Compared with ACTAGTTGGTCAGCTGAGTTCACACACAATTCGG, CAGCCTAGGTCAGGCCCAGTATAGGAGGAACGTT is higher in PBM binding z-score: 1.78 for the first, 2.54 for the second.

Compared with CGTCCAAGGTCATAGGAGGTCAGTGCAGACAGAT, GTACCAAGGTCAATAGGTCGTTGATGAGTAGGCG is lower in PBM binding z-score: 6.63 for the first, 6.58 for the second.

Going from ATCTCTAGTTAAGACTCAGTTCAGTGAAGAACGC to CCTAGCAGGCCAATCTGGGTAACTCAAGGCTTGA, the PBM binding z-score falls from 0.145 to -0.429.

First: GCTAGTTGGTCAGTAAAAGGCCACACACCGGTCG
Second: CCTAGTTGGTCAGGAGGTCACACACCGGATATGA
The PBM binding z-score of the first is lower: 0.944 for the first, 5.11 for the second.

Compared with CCTCGGAGGACAACTGGAGGTCAGAGCTGCCAGA, ATATGTAGGTTAGCTGGGATCATTCAGACTAGGC is lower in PBM binding z-score: 4.12 for the first, 0.559 for the second.

Going from AGTCAAAGTGCAGGACGAGGTAACGTAAAGCACG to GCAGACAGGTGAAACGCAGGTAGCTCAGGGTGGC, the PBM binding z-score falls from 0.878 to 0.108.

First: AGCGAAAGGTCGACGAGGTGAGTATACACCGTTT
Second: TACCCTAGGTCAGATCGGGCCAGTATACGCTATA
The PBM binding z-score of the first is higher: 4.23 for the first, 2.98 for the second.

tested on: RARg homodimer (NR concentration 270 nM); test: as above
Summary of the method: as §1

First: CCTACTGGGTCATCAGGTCATTGATATCAACGTT
Second: TAGACTAGGTCATGGGCCAGTATACCACGCGAAC
The PBM binding z-score of the first is higher: 5 for the first, 4.47 for the second.

First: TCTTGTAAATCAAGCAGGTTAAGAAAGCCTGAGT
Second: TCATATAGCTAATACAGGTGAAAGTCGGCATCTA
The PBM binding z-score of the first is lower: -0.176 for the first, 0.338 for the second.

Going from GTAGACAGGTGAAACGCAGGTAACTCAGGGTGGC to CAGCCTAGGTCAGGGCCAGTATCGGAGGAACGTT, the PBM binding z-score rises from 0.286 to 4.2.

Compared with ATCTCTAGGTAAGACTCTGTTCAGTGAAGAACGC, TCGAGTAGGTTAGGTGCATTCAGAATGGCGTCGA is lower in PBM binding z-score: 0.134 for the first, -0.0841 for the second.

Compared with TCATCTAGGTAAATGCTAGGTGAAAGTCCGATCT, CCGAGTAGGTTATGCGGCATTCAGGCAACGGTGA is lower in PBM binding z-score: 0.0447 for the first, -0.0255 for the second.

Going from TCTTGTAGATCAACAGGATGTTAAGAAAGATCGA to TCGAGTAGGTCAGTCGGGGCATTCAGCCAACATA, the PBM binding z-score rises from 0.033 to 3.17.

First: CCTACTGGGCCAAAAAGGTTATTGATGCCGATAA
Second: CGTCCAAGGTCACAGGTCAGTGAAGAGATGACGG
The PBM binding z-score of the first is lower: 0.644 for the first, 7.51 for the second.

Compared with TCATATAGGTAGAAGGTGAAAGTCGGTGTGGTAA, ATCGAAAGGTCGAGGTAAGTATAGAGAAAGGGAA is higher in PBM binding z-score: 0.283 for the first, 4.27 for the second.

First: CGTCCAAGGTCAGCAGGTCAGTGAGAGCGACGTG
Second: TCATATAGGGAAAAGGTGAAAGTCGGTGTGGTAA
The PBM binding z-score of the first is higher: 6.67 for the first, 0.821 for the second.

Compared with ACTATTAGTTGACTTAGGGCAACCAATACGACGC, ACTAGCAGGCCAAGCGTCACTCAAGATTAGTCCG is lower in PBM binding z-score: 0.945 for the first, 0.0982 for the second.

First: AATACAGGGTCATCGTAGGCCTGAGTACGCACAG
Second: ACTATTAGTTGACTTATGGCAACCGATACGACGC
The PBM binding z-score of the first is higher: 4.89 for the first, 0.872 for the second.

Going from TTACCAAGGTGAGCTGAGGTCGTTGGTCCAACTC to CCTACTGGGCCATTCAGAGTTCATTGATCATATG, the PBM binding z-score rises from 0.604 to 1.23.

Going from TCTTGTAGATCAACAGGAGGTTAAGAAAGATCGA to AGAATGAGGTTATACGTAGAGCAGGGAAGAAAGT, the PBM binding z-score rises from 0.306 to 0.941.

Going from ACTAGTTGGTCAGCTGAGTTCACACACAATTCGG to CAGCCTAGGTCAGGCCCAGTATAGGAGGAACGTT, the PBM binding z-score rises from 2.11 to 3.21.

Compared with CGTCCAAGGTCATAGGAGGTCAGTGCAGACAGAT, GTACCAAGGTCAATAGGTCGTTGATGAGTAGGCG is lower in PBM binding z-score: 6.9 for the first, 5.59 for the second.

Going from ATCTCTAGTTAAGACTCAGTTCAGTGAAGAACGC to CCTAGCAGGCCAATCTGGGTAACTCAAGGCTTGA, the PBM binding z-score falls from 0.575 to -0.124.

First: GCTAGTTGGTCAGTAAAAGGCCACACACCGGTCG
Second: CCTAGTTGGTCAGGAGGTCACACACCGGATATGA
The PBM binding z-score of the first is lower: 0.676 for the first, 4.78 for the second.

First: CCTCGGAGGACAACTGGAGGTCAGAGCTGCCAGA
Second: ATATGTAGGTTAGCTGGGATCATTCAGACTAGGC
The PBM binding z-score of the first is higher: 4.11 for the first, 0.765 for the second.

Going from AGTCAAAGTGCAGGACGAGGTAACGTAAAGCACG to GCAGACAGGTGAAACGCAGGTAGCTCAGGGTGGC, the PBM binding z-score falls from 1.15 to -0.0233.

First: AGCGAAAGGTCGACGAGGTGAGTATACACCGTTT
Second: TACCCTAGGTCAGATCGGGCCAGTATACGCTATA
The PBM binding z-score of the first is higher: 4.03 for the first, 3.5 for the second.

tested on: RXRa DBDmut IVT, anti-RXR (DBD mutation: RXRa K156A/R161A, NR concentration 90 nM); test: as above
Summary of the method: as §1

Going from CCTACTGGGTCATCAGGTCATTGATATCAACGTT to TAGACTAGGTCATGGGCCAGTATACCACGCGAAC, the PBM binding z-score falls from 2.14 to -0.0129.

Going from TCTTGTAAATCAAGCAGGTTAAGAAAGCCTGAGT to TCATATAGCTAATACAGGTGAAAGTCGGCATCTA, the PBM binding z-score rises from 0.73 to 1.09.

Going from GTAGACAGGTGAAACGCAGGTAACTCAGGGTGGC to CAGCCTAGGTCAGGGCCAGTATCGGAGGAACGTT, the PBM binding z-score rises from -0.661 to -0.106.

First: ATCTCTAGGTAAGACTCTGTTCAGTGAAGAACGC
Second: TCGAGTAGGTTAGGTGCATTCAGAATGGCGTCGA
The PBM binding z-score of the first is lower: 0.365 for the first, 1.04 for the second.

First: TCATCTAGGTAAATGCTAGGTGAAAGTCCGATCT
Second: CCGAGTAGGTTATGCGGCATTCAGGCAACGGTGA
The PBM binding z-score of the first is higher: 1.17 for the first, -0.0566 for the second.

Compared with TCTTGTAGATCAACAGGATGTTAAGAAAGATCGA, TCGAGTAGGTCAGTCGGGGCATTCAGCCAACATA is higher in PBM binding z-score: 0.72 for the first, 0.903 for the second.

Going from CCTACTGGGCCAAAAAGGTTATTGATGCCGATAA to CGTCCAAGGTCACAGGTCAGTGAAGAGATGACGG, the PBM binding z-score rises from -0.387 to 3.42.

First: TCATATAGGTAGAAGGTGAAAGTCGGTGTGGTAA
Second: ATCGAAAGGTCGAGGTAAGTATAGAGAAAGGGAA
The PBM binding z-score of the first is higher: 2.05 for the first, 0.467 for the second.

Compared with CGTCCAAGGTCAGCAGGTCAGTGAGAGCGACGTG, TCATATAGGGAAAAGGTGAAAGTCGGTGTGGTAA is lower in PBM binding z-score: 2.46 for the first, 2.07 for the second.

Compared with ACTATTAGTTGACTTAGGGCAACCAATACGACGC, ACTAGCAGGCCAAGCGTCACTCAAGATTAGTCCG is lower in PBM binding z-score: 0.699 for the first, -0.131 for the second.

Compared with AATACAGGGTCATCGTAGGCCTGAGTACGCACAG, ACTATTAGTTGACTTATGGCAACCGATACGACGC is lower in PBM binding z-score: 3.34 for the first, 0.726 for the second.

Going from TTACCAAGGTGAGCTGAGGTCGTTGGTCCAACTC to CCTACTGGGCCATTCAGAGTTCATTGATCATATG, the PBM binding z-score rises from -0.219 to 2.26.

First: TCTTGTAGATCAACAGGAGGTTAAGAAAGATCGA
Second: AGAATGAGGTTATACGTAGAGCAGGGAAGAAAGT
The PBM binding z-score of the first is lower: 0.35 for the first, 1.58 for the second.

Compared with ACTAGTTGGTCAGCTGAGTTCACACACAATTCGG, CAGCCTAGGTCAGGCCCAGTATAGGAGGAACGTT is lower in PBM binding z-score: 2.27 for the first, -0.298 for the second.

Compared with CGTCCAAGGTCATAGGAGGTCAGTGCAGACAGAT, GTACCAAGGTCAATAGGTCGTTGATGAGTAGGCG is lower in PBM binding z-score: 4 for the first, 2.86 for the second.

First: ATCTCTAGTTAAGACTCAGTTCAGTGAAGAACGC
Second: CCTAGCAGGCCAATCTGGGTAACTCAAGGCTTGA
The PBM binding z-score of the first is higher: 0.575 for the first, 0.0487 for the second.

Going from GCTAGTTGGTCAGTAAAAGGCCACACACCGGTCG to CCTAGTTGGTCAGGAGGTCACACACCGGATATGA, the PBM binding z-score rises from -0.169 to 0.706.

First: CCTCGGAGGACAACTGGAGGTCAGAGCTGCCAGA
Second: ATATGTAGGTTAGCTGGGATCATTCAGACTAGGC
The PBM binding z-score of the first is higher: 0.362 for the first, 0.0124 for the second.

Compared with AGTCAAAGTGCAGGACGAGGTAACGTAAAGCACG, GCAGACAGGTGAAACGCAGGTAGCTCAGGGTGGC is lower in PBM binding z-score: -0.269 for the first, -0.578 for the second.

Compared with AGCGAAAGGTCGACGAGGTGAGTATACACCGTTT, TACCCTAGGTCAGATCGGGCCAGTATACGCTATA is lower in PBM binding z-score: 0.801 for the first, 0.165 for the second.

From the supplement of paper PMC6555819
